Laboratory results reported in PubChem BioAssay (NCATS).
Inconclusive results are not listed. Active and inactive are the calls of the source. The call rests on the fitted dose curve; in most records, active means well fitted inhibition curve with a large enough effect; inconclusive means small, poorly fitted or top-dose-only effect; inactive means flat fitted curve, though single readings scatter.

Legend:
Test in all cases: Cytotoxic Profiling of Annotated Libraries Using Quantitative High-Throughput Screening (AID 1296008); further: nearly all actives have a fitted effect of over 60% in size
Conditions in all cases: Five cell lines viability, CellTiter-Glo ATP luminescence, 48-72 h; max response: stronger effect = lower value
CRL-7250 = system: CRL-7250
Method in brief: (§1)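 Compounds were pin-transferred onto cells and incubated 48 or 72 hr at 37 degree Celsius, 95% humidity. CellTiter-Glo was added, plates sat 10 min at room temperature, then ATP-coupled luminescence was imaged as the viability read-out.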

HEK293 = system: HEK293
Method in brief: as §1

HaCat = system: HaCat
Method in brief: as §1

KB-3-1 = system: KB-3-1
Method in brief: as §1

NIH3T3 = system: NIH3T3
Method in brief: as §1

Measured: max response
On the % scale 0 is the no-effect control and ±100 the full control effect.

C[C@@H]1O[C@@H](O[C@@H]2[C@@H](O)[C@H](O[C@@H]3[C@@H](O)[C@@H](O)[C@H](O[C@H]4[C@H](OC(=O)[C@]56CCC(C)(C)C[C@H]5C5=CCC7[C@@]8(C)C[C@H](O)[C@H](O[C@@H]9O[C@@H](C)[C@H](O)[C@@H](O)[C@H]9O)[C@@](C)(CO)C8CC[C@@]7(C)[C@]5(C)C[C@H]6O)O[C@H](C)[C@H](O)[C@@H]4O)O[C@H]3C)OC[C@H]2O)[C@H](O)[C@H](O)[C@H]1O (stereo not given in full)
inactive: CRL-7250 4.2% | HEK293 | HaCat | KB-3-1 | NIH3T3

CC1=C2[C@@H]([C@H](C)CC[C@H]2/C=C(\C)C(=O)O)[C@H](O)C1
inactive: CRL-7250 0.252% | HEK293 | HaCat | KB-3-1 3.15% | NIH3T3 3.16%

Cc1nnc(C(C)C)n1C1CC2CCC(C1)N2CCC(NC(=O)C1CCC(F)(F)CC1)c1ccccc1 (stereo not given)
inactive: CRL-7250 -10.9% | HEK293 | HaCat | KB-3-1 8.02% | NIH3T3 -0.909%

CC/C=C/CC1=C(CCCCCCCC(=O)O)CCC1=O
inactive: CRL-7250 0.164% | HEK293 | HaCat | KB-3-1 0.0316% | NIH3T3 -0.116%

CN1C(=O)c2ccccc2-n2c(nc3ccccc3c2=O)[C@@]12O[C@H]2c1ccccc1
inactive: CRL-7250 -8.37% | HEK293 | HaCat -0.431% | KB-3-1 | NIH3T3

CC(C)C(=O)c1cn(CC(=O)COc2ccc(Oc3ccccc3)cc2)c2ccc(C(=O)O)cc12
inactive: CRL-7250 3.02% | HEK293 | HaCat -4.02% | KB-3-1 -0.497% | NIH3T3 -1.24%

COc1cc(C2c3cc(O)c(OC)cc3CC(CO)C2CO)ccc1O (stereo not given)
inactive: all assays above

CC1=CC(=O)CC(C)(C)C1(O)CCC(C)O (stereo not given)
inactive: CRL-7250 | HEK293 | HaCat | KB-3-1 | NIH3T3 2.02%

COc1ccc2c(c1)OC[C@]1(O)c3cc4c(cc3O[C@H]21)OCO4
inactive: CRL-7250 -0.876% | HEK293 | HaCat | KB-3-1 | NIH3T3

CCC(CCO[C@@H]1O[C@H](CO[C@H]2OC[C@](O)(CO)[C@H]2O)[C@@H](O)[C@H](O)[C@H]1O)C(C)(C)O (stereo not given in full)
inactive: CRL-7250 -2.81% | HEK293 | HaCat | KB-3-1 | NIH3T3 1.97%

CC(O)(CC(=O)O)CC(=O)O[C@@H]1[C@@H](O)[C@H](OCCc2ccccc2)O[C@H](CO)[C@H]1O (stereo not given in full)
inactive: CRL-7250 -0.691% | HEK293 | HaCat -14.4% | KB-3-1 7.92% | NIH3T3 1.93%

C[C@@H]1C/C=C/C=C\C=C\C=C\[C@H](O[C@@H]2O[C@H](C)[C@@H](O)[C@H](N)[C@@H]2O)C[C@@H]2O[C@](O)(C[C@@H](O)C[C@H]3O[C@@H]3/C=C/C(=O)O1)C[C@H](O)[C@H]2C(=O)O
inactive: CRL-7250 2.84% | HEK293 | HaCat | KB-3-1 3.12% | NIH3T3 -11.8%

CC(=O)O[C@H]1[C@H](C)[C@@H](O)[C@H]2[C@@H]1C=C(C(=O)O)[C@H]1C[C@@H]3[C@H]([C@H]21)[C@H]1C(=O)O[C@@H]2CC[C@@]3(C)O[C@]1(O)[C@@H]2C
inactive: CRL-7250 -0.589% | HEK293 | HaCat | KB-3-1 7.8% | NIH3T3

CC(C)(C)NCC(O)COc1cccc2c1CCCC2=O (stereo not given)
inactive: CRL-7250 | HEK293 | HaCat -7.74% | KB-3-1 | NIH3T3

C#Cc1cnc2[nH]c(=O)n(C(CC)CC)c2n1
inactive: CRL-7250 | HEK293 | HaCat | KB-3-1 8.63% | NIH3T3

COC1CCCC/C(C)=C/C2C=C(C)C(C)C3C(CC(C)C)NC(=O)C23C(=O)C1 (stereo not given)
inactive: CRL-7250 | HEK293 | HaCat | KB-3-1 5.18% | NIH3T3

COc1cc(CC(COC2OC(CO)C(O)C(O)C2O)c2cc(/C=C/CO)cc(OC)c2O)ccc1O (stereo not given)
inactive: CRL-7250 | HEK293 | HaCat 1.49% | KB-3-1 1.74% | NIH3T3

COC(=O)[C@H](CC1C=NC=N1)NCC12CC3CC(CC(C3)C1)C2 (stereo not given in full)
inactive: CRL-7250 -3.43% | HEK293 | HaCat | KB-3-1 1.43% | NIH3T3

C[C@@H]1O[C@@H](O[C@H]2[C@H](OC(=O)[C@]34CCC(C)(C)C[C@H]3C3=CCC5[C@@]6(C)CC[C@H](O[C@@H]7O[C@H](CO[C@@H]8OC[C@H](O)[C@H](O)[C@H]8O)[C@@H](O)[C@H](O)[C@H]7O)C(C)(C)C6CC[C@@]5(C)[C@]3(C)C[C@H]4O)OC[C@@H](O)[C@@H]2O)[C@H](O)[C@H](O)[C@H]1O[C@@H]1OC[C@H](O)[C@H](O[C@@H]2OC[C@@H](O)[C@H](O)[C@H]2O)[C@H]1O (stereo not given in full)
inactive: CRL-7250 -0.806% | HEK293 | HaCat -0.578% | KB-3-1 | NIH3T3
